Assay outcomes as filed in PubChem.
In the library only some 4.6% were active in any assay of this set; here they are far more common.
tim23-1 inh = tim23-1 yeast growth inhibition; S. cerevisiae tim23-1 growth, BacTiter-Glo luminescence, 24 h; inhibition, % at 20 µM; 1.3% of 330,000 active;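 active = growth inhibition of the mutant yeast at or above 50%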;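 note: temperature-sensitive mutant grown at 25 °C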
TIM10 inh = TIM10 yeast growth inhibition; S. cerevisiae TIM10 strain growth, BacTiter-Glo luminescence, 24 h; inhibition, % at 10 µM; 1.4% of 330,000 active;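 active = inhibition of 40% or more at the single tested concentration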;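 note: wild-type TIM10 isogenic control strain grown at permissive 25 °C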
SKKanGAS inh = SKKanGAS growth inhibition | S. pyogenes SKKanGAS, kanamycin growth, BacTiter-Glo, 6 h | inhibition, % at 7.5 µM | 1.3% of 300,000 active;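 active = mean replicate score, as percent of positive control median, at least 50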;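 note: strain carries kanamycin resistance gene driven by streptokinase promoter and grows in 40 µg/ml kanamycin; loss of luminescence reflects streptokinase promoter inhibition or plain growth inhibition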
PfHsp90 set2 = inhibits growth of yeast expressing Plasmodium falciparum Hsp90 | S. cerevisiae expressing PfHsp90, BacTiter-Glo ATP, 48 h; yeast lacking PDR1 and PDR3 efflux regulators | inhibition, % at 9.4 µM | 0.32% of 310,000 active;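 active = every replicate shows inhibition above about 80%, whatever the replicate mean, limit read from the data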
V-ATPase pHluor = yeast V-ATPase proton transport regulation by pHLuorin | response, % at 10 µM | S. cerevisiae, pHLuorin cytosolic pH fluorescence | AID 504577 | 0.37% of 350,000 active; in the data active = response mostly above about 7.3%, no sharp cut-off; inactive = mostly below about 5.4%; note: actives read high
tim10-1 inh = tim10-1 yeast growth inhibition. inhibition, % at 20 µM. S. cerevisiae tim10-1 ts strain growth, BacTiter-Glo, 24 h. 2.2% of 330,000 active;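 active = inhibition of at least 40%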;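 note: mutant grown at 25 °C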
V-ATPase pH SP = yeast V-ATPase proton transport regulation; shares compounds with V-ATPase pHluor; S. cerevisiae pHLuorin cytosolic pH; response, % at 10 µM; 2% of 980 active; AID 602197; in the data active = response above about 24%
Each line names hits and unclear results; the compound was inactive in the other large screens (follow-up assays come after a bar, where shown).

CCN(CC)S(=O)(=O)c1ccc(Cl)c(NC(=O)COc2ccc(OC)cc2)c1	none
Cc1ccc(C(=O)OCC(=O)Nc2cc(F)ccc2F)cc1NC(=O)c1ccco1	none
CCOc1ccc(Oc2ccc(NS(=O)(=O)c3ccc(CCC(=O)O)cc3)cc2)cc1	none (no result: tim23-1 inh, TIM10 inh, SKKanGAS inh, PfHsp90 set2, tim10-1 inh)
Cc1ccc(C(=O)c2ccccc2C(=O)Nc2ccccc2)cc1	none
Cc1noc(C)c1CSc1nc2sc3c(c2c(=O)n1C)CCCC3	none
Cc1cc(C)c(OCCOCCN2CCNCC2)c(C)c1	V-ATPase pHluor 16 | V-ATPase pH SP inactive
Cc1cc(C)c(NC(=O)CSc2ccc(-c3ccccn3)nn2)c(C)c1	V-ATPase pHluor 11 | V-ATPase pH SP inactive
COCCNC(=O)c1ccccc1NC(=O)c1ccc(OC)c(OC)c1	V-ATPase pHluor 11 | V-ATPase pH SP inactive
CCc1ccc(Nc2n[n+](-c3ccccc3)c(-c3cc(OC)c(OC)cc3Br)s2)cc1	none
c1ccc(-c2nnc(-c3ccccn3)c(-c3ccccn3)n2)nc1	none (no result: PfHsp90 set2)
Cc1cc(N2O[C@H]3C=C[C@@H]2C3)no1	none (no result: SKKanGAS inh)
Cc1ccc(S(=O)(=O)CCC(=O)OCC(=O)Nc2cc(S(=O)(=O)N3CCOCC3)ccc2Cl)cc1	none (no result: tim23-1 inh, TIM10 inh, SKKanGAS inh, tim10-1 inh)
COc1ccc(Cl)cc1NC(=O)CN1CCN(Cc2ccccc2)CC1	none
Cc1nc2n(n1)C(O)c1cc([N+](=O)[O-])ccc1S2 (stereo not drawn)	none (no result: PfHsp90 set2, V-ATPase pHluor)
O=S(=O)(c1ccc(Cl)nc1)N1CCc2ccccc21	V-ATPase pHluor 11.8 | V-ATPase pH SP inactive
COc1nc(Cl)cn(-c2ccc(Cl)cc2)c1=O	none | V-ATPase pH SP inactive
CC1CC(C)CN(C(=O)CN2C(=O)NC3(CCCCCC3)C2=O)C1 (stereo not drawn)	V-ATPase pHluor 12 (no result: SKKanGAS inh, PfHsp90 set2) | V-ATPase pH SP inactive
C=CCNC(=O)CSc1nnc(-c2ccccc2Cl)n1-c1c(C)n(C)n(-c2ccccc2)c1=O	none
O=C1CC(N2CCC(c3nc4ccccc4[nH]3)CC2)C(=O)N1c1cccc(F)c1 (stereo not drawn)	V-ATPase pHluor 5.8 | V-ATPase pH SP inactive
CCOc1ncccc1C(=O)Nc1nc(C(C)(C)C)cs1	V-ATPase pHluor 9.4 | V-ATPase pH SP inactive
COc1ccc(Cc2n[nH]c(=O)c3ccccc23)cc1OC	V-ATPase pHluor 21.6 | V-ATPase pH SP inactive
C[n+]1c2n(c3ccccc31)N=C(c1ccccc1)CS2	none
CCN1CCN(CCCNC(=O)Cn2nc(C)n3nc(-c4ccccc4)cc3c2=O)CC1	V-ATPase pHluor 18.8 | V-ATPase pH SP inactive
COC(=O)c1cnc(SCc2ccc(Cl)cc2)n1C	V-ATPase pHluor 6.3 | V-ATPase pH SP inactive
CC(c1ccccc1)C1C(C#N)=C(N)OC2=C1C(=O)CC(C)(C)C2 (stereo not drawn)	V-ATPase pHluor 11 | V-ATPase pH SP inactive
C[C@]12CC[C@H](O)CC1=CCC1C2CC[C@@]2(C)C1CC[C@@H]2NC(=O)[C@@H](N)Cc1cnc[nH]1 (stereo partly drawn)	none (no result: tim23-1 inh, TIM10 inh, SKKanGAS inh, tim10-1 inh)
COc1ccc(NC(=O)c2c(-c3ccccc3)noc2C)c(OC)c1	none
Cc1c(OC(C)C(=O)NCC(O)c2ccccc2)ccc2c3c(c(=O)oc12)CCCC3 (stereo not drawn)	V-ATPase pHluor 10 | V-ATPase pH SP inactive
Cc1cc(C(=O)N/N=C/c2ccc([N+](=O)[O-])cc2)c2ccccc2n1	none
O=C(Cc1cccc2ccccc12)N/N=C/c1ccc(O)c([N+](=O)[O-])c1	none
O=C(NCC(c1cccnc1)N1CCN(c2ccccc2F)CC1)c1cccc(Cl)c1 (stereo not drawn)	none
CC(=O)Nc1ccc(S(=O)(=O)NNC(=O)COc2ccc(C)cc2)cc1	none
CCOC(=O)c1cccc(C(=O)OCC)n1	none | V-ATPase pH SP inactive
COc1c(C(=O)NC(=S)Nc2nnn(C)n2)cc2ccccc2c1Br	none
O=C(NN=C1CCCCCCC1)c1ccc(F)cc1	none | V-ATPase pH SP inactive
CC(C)(C)n1cnc(C(N)=O)c1N	V-ATPase pHluor 9.5 | V-ATPase pH SP inactive
CCCCCNC(=O)Cn1c(=O)c2c(ncn2CC(C)C)n(Cc2ccccc2)c1=O	none
CN(C(=O)c1ccc(Br)o1)C1CCCCC1	none
c1ccc(Cc2nnc3sc(-c4ccccn4)nn23)cc1	V-ATPase pHluor 11 | V-ATPase pH SP inactive
COc1ccccc1C(=O)NC(=O)COC(=O)c1nc(Cl)ccc1Cl	none (no result: PfHsp90 set2)
COc1cc(C2c3cc4c(cc3CC3COC(=O)N32)OCO4)cc(OC)c1OC (stereo not drawn)	none (no result: tim23-1 inh, TIM10 inh, SKKanGAS inh, tim10-1 inh)
O=c1cc(CCl)nc2sc3ccccc3n12	V-ATPase pHluor 13 | V-ATPase pH SP inactive
CCOC(=O)Cc1nc2ccccc2n(CC#N)c1=O	none | V-ATPase pH SP inactive
O=C(OCc1ccccc1Cl)c1cccnc1Cl	V-ATPase pHluor 9.5 (no result: PfHsp90 set2) | V-ATPase pH SP inactive
COc1ccc(OC)c(-n2c(SCC(=O)NCc3ccco3)nnc2-c2c[nH]c3ccccc23)c1	V-ATPase pHluor 12 | V-ATPase pH SP inactive
CCOC(=O)C(C)Sc1nc(-c2ccccn2)ncc1OC (stereo not drawn)	none
COc1ccccc1NC(=O)CCc1nnc2ccc(N3CCN(C)CC3)nn12	none
O=[N+]([O-])c1ccc2c(c1)-c1ccccc1C2=NO	PfHsp90 set2 105, V-ATPase pHluor 20 (no result: tim23-1 inh, TIM10 inh, SKKanGAS inh, tim10-1 inh) | V-ATPase pH SP 119
O=[N+]([O-])c1ccc2c(c1)C(O)n1nc(-c3ccc(Cl)cc3Cl)nc1S2 (stereo not drawn)	V-ATPase pHluor 7.3 | V-ATPase pH SP inactive
C[C@@H]1C(=O)N(c2ccccc2)[C@@H]1c1ccncc1	none (no result: SKKanGAS inh)
CCn1c(=N)n(CCOc2ccc(OC)cc2)c2ccccc21	none
COc1ccc(-n2c(C)nc3c(cnn3-c3ccc(C)cc3)c2=O)cc1	none
CCCC(=O)NC(c1ccccc1OC)c1ccc2cccnc2c1O (stereo not drawn)	none
O=C(O)c1cnn(-c2nc(-c3ccc(Cl)cc3)cs2)c1C(F)(F)F	none
CCC1(CC)NC(=O)N(CC(=O)OC(C)C(=O)Nc2cc([N+](=O)[O-])ccc2OC)C1=O (stereo not drawn)	V-ATPase pHluor 10.7 | V-ATPase pH SP inactive
COC(=O)c1cccc(NC(=O)c2cccnc2C(=O)O)c1C	none
COC(=O)c1ccc(CNC(=O)c2ccc3c(c2)S(=O)(=O)N=C2CCCCCN23)cc1	V-ATPase pHluor 11 (no result: SKKanGAS inh) | V-ATPase pH SP inactive
O=C(CCl)N1CCN(C(=O)C2COc3ccccc3O2)CC1 (stereo not drawn)	V-ATPase pHluor 14 (no result: SKKanGAS inh) | V-ATPase pH SP inactive
CCOC(=O)COc1ccc2nsnc2c1	none
Cc1c(-c2ccccc2)[n+](=O)c2c(n1[O-])CCCC2	none
COn1c(SCc2cccc(Cl)c2)nc2ccccc2c1=O	V-ATPase pHluor 15 (no result: PfHsp90 set2) | V-ATPase pH SP inactive
Cn1nnnc1Sc1c(Cl)cccc1[N+](=O)[O-]	V-ATPase pHluor 7.8 | V-ATPase pH SP inactive
C=CCOc1ccc(CNn2c(C)n[nH]c2=S)cc1OC	V-ATPase pHluor 10.0 | V-ATPase pH SP inactive
